Data on 4 compounds can be found in PubChem BioAssay (EPA / NIEHS).

Values joined by “and” are separate entries in the source; they are usually repeats but may differ in a detail not shown here. Equal values may be shown once. Active and inactive are the calls of the source. Rule for the calls: active = hit-call score of the fitted dose curve at least 0.9, where 1 is the maximum; inactive = score below 0.9.

Read-out in test [1]: Interleukin-1 alpha (IL1a), IL1A (gene 3552)
Kind of test: BSK_KF3CT_IL1a: BioMAP Diversity Plus: KF3CT Assay for Interleukin-1 alpha (IL1a) Biomarker Activity (AID 2283070). As to conditions: primary human keratinocytes with fibroblasts; actives raise or lower the signal. Put shortly:
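Primary skin co-culture (keratinocytes, foreskin fibroblasts), 24 h exposure; ELISA for IL-1a; bidirectional curve fit vs DMSO.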

Read-out in test [2]: TIMP metallopeptidase inhibitor 2 (TIMP2), TIMP2 (gene 7077)
In words: BSK_KF3CT_TIMP2: BioMAP Diversity Plus: KF3CT Assay for TIMP metallopeptidase inhibitor 2 (TIMP2) Biomarker Activity (AID 2283071). The following applies: primary human keratinocytes with fibroblasts; actives raise or lower the signal. Put shortly: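 ELISA readout of TIMP-2 in keratinocyte plus foreskin fibroblast co-cultures (human skin primary cells), 24 h post-dose. Gain or loss of signal fitted relative to DMSO.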

Read-out in test [3]: Transforming growth factor beta 1 (TGFb1), TGFB1 (gene 7040)
Kind of test: BSK_KF3CT_TGFb1: BioMAP Diversity Plus: KF3CT Assay for Transforming growth factor beta 1 (TGFb1) Biomarker Activity (AID 2283072). As to conditions: primary human keratinocytes with fibroblasts; actives raise or lower the signal. Put shortly:
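Read-out: ELISA for TGF-b1 in keratinocyte/foreskin fibroblast human skin co-culture, 24 h after dosing; bidirectional curve fit vs DMSO baseline; gain or loss of signal scored.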

Read-out in test [4]: C-C motif chemokine 2 (Homo sapiens) (UniProt P13500)
In words: BSK_KF3CT_MCP1: BioMAP Diversity Plus: KF3CT Assay for Monocyte Chemoattractant Protein 1 (MCP1/CCL2) Biomarker Activity (AID 2283073). As to conditions: primary human keratinocytes with fibroblasts; actives raise or lower the signal. In a few lines: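 ELISA read-out of MCP-1, 24 h post-dose, in primary human skin keratinocytes co-cultured with fibroblasts. Parallel SRB staining monitors cytotoxicity; changes fitted both directions relative to DMSO.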

Read-out in test [5]: Matrix Metallopeptidase 9 (MMP9), MMP9 (gene 4318)
In words: BSK_KF3CT_MMP9: BioMAP Diversity Plus: KF3CT Assay for Matrix Metallopeptidase 9 (MMP9) Biomarker Activity (AID 2283074).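 For AC50: MMP9 protein level quantified by ELISA in the co-culture.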 As to conditions: primary human keratinocytes with fibroblasts; actives raise or lower the signal. Put shortly:
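ELISA read-out of MMP-9 at 24 h post-dosing in a co-culture of human skin keratinocytes and foreskin fibroblasts. Gain or loss of signal was fitted in both directions against DMSO.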

Read-out in test [6]: urokinase plasminogen activator (uPA), PLAU (gene 5328)
Kind of test: BSK_KF3CT_uPA: BioMAP Diversity Plus: KF3CT Assay for urokinase plasminogen activator (uPA) Biomarker Activity (AID 2283075). As to conditions: primary human keratinocytes with fibroblasts; actives raise or lower the signal. In a few lines:
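Skin co-culture (keratinocytes + foreskin fibroblasts), human primary; 24 h post-dose; uPA by ELISA; gain/loss fit vs DMSO baseline.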

Read-out in test [7]: CD40, CD40 (gene 958)
In words: BSK_LPS_CD40: BioMAP Diversity Plus: LPS Assay for CD40 Biomarker Activity (AID 2283076). As to conditions: primary human HUVEC with PBMC; actives raise or lower the signal. In a few lines: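 In the LPS system of human endothelial cells with peripheral blood mononuclear cells, CD40 levels were read by ELISA 24 h post-treatment. Signal changes in either direction were fitted against the DMSO baseline, with parallel SRB protein staining.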

Read-out in test [8]: E-selectin (Homo sapiens) (UniProt P16581)
In words: BSK_LPS_Eselectin: BioMAP Diversity Plus: LPS Assay for Eselectin Biomarker Activity (AID 2283077). As to conditions: primary human HUVEC with PBMC; actives raise or lower the signal. Put shortly: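 E-selectin ELISA on LPS-stimulated endothelial cell/PBMC co-cultures, read 24 h post-treatment; gains and losses fitted against DMSO. Parallel SRB staining (0.1% SRB after 10% TCA fixation, 560 nm) flags overt cytotoxicity.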

A short description of test [9]: BSK_LPS_SRB: Viability Assessment in the BioMAP Diversity Plus: LPS Assay (AID 2283079).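 Note: total protein by sulforhodamine B absorbance as a cytotoxicity measure; measured one day after compound addition.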 As to conditions: primary human HUVEC with PBMC. Put shortly:
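SRB viability endpoint: cells fixed with 10% TCA, stained with 0.1% SRB, read at 560 nm, 24 h post-dose. HUVEC/PBMC co-culture; signal change in either direction scored relative to DMSO.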

Read-out in test [10]: Interleukin-1 alpha (IL1a), IL1A (gene 3552)
Kind of test: BSK_LPS_IL1a: BioMAP Diversity Plus: LPS Assay for Interleukin-1 alpha (IL1a) Biomarker Activity (AID 2283080). As to conditions: primary human HUVEC with PBMC; actives raise or lower the signal. In a few lines: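 Readout is IL-1a level by ELISA, 24 h post-dose, fitted as gain or loss relative to DMSO. System: LPS-activated human primary co-culture of vascular endothelium and peripheral blood mononuclear cells, with parallel SRB total-protein cytotoxicity.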

Read-out in test [11]: Monocyte Chemoattractant Protein-1 (MCP1), CCL2 (gene 6347)
Kind of test: BSK_LPS_MCP1: BioMAP Diversity Plus: LPS Assay for Monocyte Chemoattractant Protein-1 (MCP1) Biomarker Activity (AID 2283081).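 For AC50: secreted MCP-1 protein quantified by ELISA in culture supernatant.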 As to conditions: primary human HUVEC with PBMC; actives raise or lower the signal. In a few lines: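 Secreted MCP-1 read by ELISA at 24 h post-dosing in an LPS-activated co-culture of endothelial cells with peripheral blood mononuclear cells. Fits run in both directions, DMSO as baseline; parallel SRB staining tracks overt cytotoxicity.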

A short description of test [12]: BSK_LPS_PGE2: BioMAP Diversity Plus: LPS Assay for Prostaglandin E2 (PGE2) Biomarker Activity (AID 2283082).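 For AC50: secreted prostaglandin E2 measured by ELISA in LPS-stimulated co-culture.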 The following applies: primary human HUVEC with PBMC; actives raise or lower the signal. Put shortly: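 ELISA read-out of PGE2 from human umbilical vein endothelial cells co-cultured with peripheral blood mononuclear cells under LPS, 24 h post-dose. Gain or loss of signal scored relative to DMSO baseline.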

Read-out in test [13]: Macrophage colony-stimulating factor (MCSF), CSF1 (gene 1435)
In words: BSK_LPS_MCSF: BioMAP Diversity Plus: LPS Assay for Macrophage colony-stimulating factor (MCSF) Biomarker Activity (AID 2283083). As to conditions: primary human HUVEC with PBMC; actives raise or lower the signal. In a few lines: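 Bidirectional fitting against DMSO was applied to M-CSF levels read by ELISA at 24 h post-dose. The system pairs human umbilical vein endothelium with peripheral blood mononuclear cells; parallel SRB staining tracked cytotoxicity.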

Read-out in test [14]: Tumor necrosis factor (Homo sapiens) (UniProt P01375)
In words: BSK_LPS_TNFa: BioMAP Diversity Plus: LPS Assay for Tumour Necrosis Factor alpha (TNFa) Biomarker Activity (AID 2283085).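 For AC50: TNFa protein level quantified by ELISA in the co-culture.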 As to conditions: primary human HUVEC with PBMC; actives raise or lower the signal. Put shortly:
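HUVEC/PBMC co-culture, LPS-stimulated; 24 h post-dose; TNFa by ELISA; gain or loss of signal fitted bidirectionally vs DMSO baseline.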

Read-out in test [15]: Vascular cell adhesion molecule 1 (VCAM1), VCAM1 (gene 7412)
Kind of test: BSK_LPS_VCAM1: BioMAP Diversity Plus: LPS Assay for Vascular cell adhesion molecule 1 (VCAM1) Biomarker Activity (AID 2283086). The following applies: primary human HUVEC with PBMC; actives raise or lower the signal. In a few lines:
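ELISA read-out of VCAM-1 at 24 h post-dosing in an LPS-driven HUVEC/PBMC primary human co-culture; gain or loss of signal fitted bidirectionally against DMSO baseline. Cytotoxicity tracked in parallel cultures by SRB total-protein staining.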

Read-out in test [16]: CD38, CD38 (gene 952)
In words: BSK_SAg_CD38: BioMAP Diversity Plus: SAg Assay for CD38 Biomarker Activity (AID 2283087). As to conditions: primary human HUVEC with PBMC; actives raise or lower the signal. Put shortly:
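Measures CD38 on a human endothelial/PBMC co-culture driven by SEB and TSST-1, 24 h after compound exposure, using ELISA with fluorescence detection; DMSO defines baseline for bidirectional curve fitting.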

Read-out in test [17]: CD69, CD69 (gene 969)
In words: BSK_SAg_CD69: BioMAP Diversity Plus: SAg Assay for CD69 Biomarker Activity (AID 2283089).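 For AC50: cell surface CD69 protein quantified by ELISA with fluorescence detection.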 The following applies: primary human HUVEC with PBMC; actives raise or lower the signal. In a few lines: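 ELISA, fluorescence read-out: CD69 on human umbilical vein endothelial cell + PBMC co-culture, 24 h post-dosing. Gain or loss of signal fitted bidirectionally against DMSO baseline.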

Read-out in test [18]: Interleukin-8 (IL8), CXCL8 (gene 3576)
In words: BSK_LPS_IL8: BioMAP Diversity Plus: LPS Assay for Interleukin-8 (IL8) Biomarker Activity (AID 2283078). As to conditions: primary human HUVEC with PBMC; actives raise or lower the signal. In a few lines:
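ELISA read-out of IL-8 after 24 h chemical treatment of LPS-activated endothelial/PBMC human primary co-cultures. Changes either up or down relative to DMSO; overt cytotoxicity checked by sulforhodamine B staining in parallel wells.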

Read-out in test [19]: CD40, CD40 (gene 958)
Kind of test: BSK_SAg_CD40: BioMAP Diversity Plus: SAg Assay for CD40 Biomarker Activity (AID 2283088). The following applies: primary human HUVEC with PBMC; actives raise or lower the signal. Put shortly: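 CD40 is measured by fluorescence ELISA in an endothelial/PBMC primary human co-culture at 24 h post-dose. Fitting is bidirectional, DMSO baseline. Parallel SRB staining (560 nm) flags cytotoxicity.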

E-selectin (Homo sapiens), sequence (P16581 whole entry, looked up): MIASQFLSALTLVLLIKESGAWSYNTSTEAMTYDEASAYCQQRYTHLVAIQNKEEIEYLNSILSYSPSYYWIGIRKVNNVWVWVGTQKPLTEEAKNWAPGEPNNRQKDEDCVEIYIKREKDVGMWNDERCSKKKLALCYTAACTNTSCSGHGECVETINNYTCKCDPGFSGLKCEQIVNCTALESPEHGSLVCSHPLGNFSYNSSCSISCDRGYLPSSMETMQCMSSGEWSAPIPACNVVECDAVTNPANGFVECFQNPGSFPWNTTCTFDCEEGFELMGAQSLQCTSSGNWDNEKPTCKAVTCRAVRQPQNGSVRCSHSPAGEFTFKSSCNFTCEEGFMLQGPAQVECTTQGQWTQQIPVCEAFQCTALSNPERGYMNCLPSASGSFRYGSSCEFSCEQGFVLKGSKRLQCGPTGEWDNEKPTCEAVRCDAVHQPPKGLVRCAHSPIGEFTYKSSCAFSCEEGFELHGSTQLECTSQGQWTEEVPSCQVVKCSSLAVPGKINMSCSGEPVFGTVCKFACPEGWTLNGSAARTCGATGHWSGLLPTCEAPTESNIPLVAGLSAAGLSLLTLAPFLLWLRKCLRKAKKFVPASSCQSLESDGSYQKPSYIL
Tumor necrosis factor (Homo sapiens), sequence (P01375 whole entry, looked up): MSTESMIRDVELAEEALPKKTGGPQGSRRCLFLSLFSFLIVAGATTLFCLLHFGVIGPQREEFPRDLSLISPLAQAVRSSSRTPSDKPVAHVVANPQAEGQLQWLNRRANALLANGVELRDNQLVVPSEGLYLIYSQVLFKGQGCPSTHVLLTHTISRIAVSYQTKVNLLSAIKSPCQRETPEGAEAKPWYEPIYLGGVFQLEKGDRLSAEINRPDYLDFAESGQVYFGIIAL

In the case of `Cc1c(O)cccc1O`, the outcome in test [1], in [2], in test [3], in test [4], in [5] and in test [6] was inactive. The outcome in test [7], in [8], in [9], in [10], in test [11] and in test [12] was inactive. Also, the outcome in test [13], in [14], in test [15], in test [16] and in [17] was inactive.

What is called AC50 is the concentration giving half of the maximal activity seen. Consider `CC/C=C\C/C=C\C/C=C\CCCCCCCC(=O)OC`, for which the AC50 was 12.2 µM (active) in test [1]; 7.17 µM (active) in [2]; 6.41 µM (active) in test [3]; 5.29 µM (active) in test [4]; 12.2 µM (active) in test [5]; 20 µM (active) in test [7]. The AC50 in test [8] was 30.1 µM (active); in test [18], 29 µM (active); in test [9], 27.8 µM (active); in test [10] it was 13.9 µM (active); in test [11], 30.6 µM (active); in test [12], 5.75 µM (active). The AC50 was 17.5 µM (active) in test [13]; 13.7 µM (active) in [14]; 27.3 µM (active) in test [15]; 15.1 µM (active) in test [16]; 14.8 µM (active) in test [19]; 21.6 µM (active) in test [17].

With `O=C1CCCCCCCCCCCN1`, the outcome in test [1], in [2], in test [3], in [4], in test [5] and in [6] was inactive. In addition, the result in [7], in test [8], in test [9], in [10], in test [11] and in [12] was inactive. Besides, the result in [13], in [15], in test [16] and in test [17] was inactive. Besides, the AC50 in [14] is 11.9 µM (active).

`COc1ccc(C(=O)/C(Br)=C\C(=O)O)cc1`: the half-maximal activity concentration (AC50) in [1] is 20 µM (active) and 24.8 µM (active); in test [2] it was 20 µM (active); in test [3] it was 20 µM (active) and 6.52 µM (active); in test [4], 33 µM (active) and 35 µM (active); in [5] it was 25.6 µM (active) and 23.3 µM (active); in test [7], 10.2 µM (active) and 16 µM (active). The half-maximal activity concentration (AC50) in test [8] is 25.3 µM (active) and 30.3 µM (active); in [18], 20 µM (active); in test [9] it was 27.9 µM (active) and 31 µM (active); in test [10] it was 20 µM (active) and 17 µM (active); in [11], 31.3 µM (active) and 27.4 µM (active); in test [12], 7.75 µM (active) and 6.87 µM (active). Besides, the AC50 is 12.8 µM (active) and 20 µM (active) in [13]; 14.3 µM (active) and 28.4 µM (active) in [14]; 20 µM (active) in test [15]; 22.3 µM (active) and 20 µM (active) in test [16]; 20 µM (active) and 23.6 µM (active) in test [19]; 15.6 µM (active) and 15.7 µM (active) in [17].
